From PubChem BioAssay (Tox21)
Values joined by “and” are separate entries in the source; they are usually repeats but may differ in a detail not shown here. Equal values may be shown once. A number with no mark means an inactive call. Where a call stands in place of a potency, no number is given. Active and inactive are the calls of the source. Calls follow the shape of the full dose curve.

These compounds were tested against Acetylcholinesterase (Homo sapiens) (UniProt P22303) (assay: Acetylcholinesterase (AChE) small molecule antagonists: enzyme-based qHTS assay (AID 1347397; also: nearly all actives have a fitted effect of over 55% in size)). Details: Potency: AChE enzyme activity inhibition; series mostly up to 115 µM; activity change, negative = inhibition: at the top concentration.
From the text: National Center for Advancing Translational Sciences [NCATS]
Division of Preclinical Innovation [DPI]
U.S. Environmental Protection Agency [EPA]
National Institutes of Environmental Health Sciences [NIEHS]
National Toxicology Program [NTP]
U.S. Food and Drug Administration [FDA]
Acetylcholinesterase (AChE) is the primary cholinesterase in the body that hydrolyzes a key neurotransmitter, acetylcholine. Inhibition of AChE activity can lead to neurotoxicity. The known inhibitors include organophosphorous pesticides (OP), chemical warfare agents, drugs, and various phytochemicals.
An enzyme-based assay with the recombinant human AChE and Amplite Colormetric acetylcholinesterase assay kit (AAT Bioquest, Sunnyvale, CA) was used to evaluate the chemicals in the Tox21 10K library that inhibit AChE activity. The assay uses 5, 5-dithiobis-(2-nitrobenzoic acid) (DTNB) to quantify the thiocholine produced from the hydrolysis of acetylthiocholine by AChE.
Tox21 Assay Protocol Summary:
For the enzyme-based AChE assay, recombinant human AChE (50 mU/mL) in 4 uL/well was dispensed into black, clear-bottom 1536-well plates using a Multidrop Combi dispenser (Thermo Scientific, MA). Then, 23 nL of compound or DMSO (vehicle control) was transferred into the assay plates by a Pintool Station (Wako Automation, CA). The plates were incubated for 30 min at room temperature, followed by the addition of 4 uL of colorimetric detection cocktail solution (DTNB, acetylthiocholine) into each well using a Flying Reagent Dispenser (Beckman Coulter, CA) and then 10 min incubation at room temperature.
Potency is read from the fitted curve at half-maximal effect.

Chain of Acetylcholinesterase (Homo sapiens) (P22303 whole entry, looked up): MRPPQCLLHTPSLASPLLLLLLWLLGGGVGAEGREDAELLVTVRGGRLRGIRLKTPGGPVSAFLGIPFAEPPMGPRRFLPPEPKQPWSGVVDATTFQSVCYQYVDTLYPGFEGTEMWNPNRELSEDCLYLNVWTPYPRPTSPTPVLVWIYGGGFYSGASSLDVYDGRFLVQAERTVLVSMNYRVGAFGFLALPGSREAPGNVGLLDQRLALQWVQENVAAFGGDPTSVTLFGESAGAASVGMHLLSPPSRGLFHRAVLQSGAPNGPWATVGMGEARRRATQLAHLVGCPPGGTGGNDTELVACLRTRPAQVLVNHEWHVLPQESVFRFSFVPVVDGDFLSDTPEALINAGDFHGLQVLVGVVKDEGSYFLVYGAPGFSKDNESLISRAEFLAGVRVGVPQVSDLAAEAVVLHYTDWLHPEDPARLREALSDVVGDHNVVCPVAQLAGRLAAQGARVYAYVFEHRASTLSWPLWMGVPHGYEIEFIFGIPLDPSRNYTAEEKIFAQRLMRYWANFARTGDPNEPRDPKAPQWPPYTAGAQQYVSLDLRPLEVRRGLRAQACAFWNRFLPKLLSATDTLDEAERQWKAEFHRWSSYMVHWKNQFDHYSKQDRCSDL

Row | Structure (SMILES) | Potency | activity change, negative = inhibition
1 | ClCCBr | inactive | 
2 | C1CN2CCN1CC2 | inactive | 
3 | O=S(=O)(c1ccc(Cl)cc1)c1cc(Cl)c(Cl)cc1Cl | inactive | 
4 | CCCCN(CCCC)SN(C)C(=O)Oc1cccc2c1OC(C)(C)C2 | 57.3 nM (active) and 894 nM (active) | 
5 | O=NN1CCCCCCC1 | inactive | 
6 | C1CC2OC2CC1C1CO1 (stereo not given) | inactive | 
7 | CC(C)(Cl)Cl | inactive | 
8 | CCCN(CCC)c1c([N+](=O)[O-])cc(C(F)(F)F)cc1[N+](=O)[O-] | inactive | 
9 | O=C(NC(=O)c1c(F)cccc1F)Nc1cc(Cl)c(OC(F)(F)C(F)C(F)(F)F)cc1Cl (stereo not given) | inactive | 
10 | CN(N=O)c1ccccc1 | inactive | 
11 | c1ccc2c(c1)Oc1ccccc1O2 | inactive | 
12 | c1ccc2c(c1)oc1ccccc12 | inactive | 
13 | Nc1c(Cl)c(Cl)nc(C(=O)O)c1Cl | inactive | 
14 | COC(=O)c1ccccc1N | inactive | 
15 | CCC12COCN1COC2 | inactive | 
16 | CCCC1COC(Cn2cncn2)(c2ccc(Cl)cc2Cl)O1 (stereo not given) | inactive | 
17 | Cc1ccc(N)cc1N | inactive | 
18 | Cc1ccc(N)cc1Cl | inactive | 
19 | Cc1ccc([N+](=O)[O-])cc1C | inactive | 
20 | Clc1ccccc1Cl | inactive | 

Row | Structure (SMILES) | Potency | activity change, negative = inhibition
21 | CCCCCCCCCl | inactive | 
22 | Cc1[nH]c(=O)n(C(C)(C)C)c(=O)c1Cl | inactive | 
23 | CCOP(OCC)OCC | inactive | 
24 | CCNc1nc(NC(C)(C)C)nc(SC)n1 | inactive | 
25 | CCCCCCCCCCCC#N | inactive | 
26 | NCCc1ccc(O)cc1 | inactive | 
27 | C[C@]12CC[C@H]3[C@@H](CC[C@@]45O[C@@H]4C(O)=C(C#N)C[C@]35C)[C@@H]1CC[C@@H]2O | inactive | 
28 | Oc1ccccc1Cl | inactive | 
29 | O=[N+]([O-])c1ccccc1 | inactive | 
30 | O=[N+]([O-])c1ccc(Oc2ccc(Cl)cc2Cl)cc1 | inactive | 
31 | Cc1cccc([N+](=O)[O-])c1 | inactive | 
32 | C=CCO | inactive | 
33 | CC(C#N)CCC#N (stereo not given) |  | -0.11%
34 | Clc1ccc(Cl)cc1 | inactive | 
35 | Nc1ccc(Br)cc1 | inactive | 
36 | COCCl | inactive | 
37 | c1cc2c3c(cccc3c1)CC2 | inactive | 
38 | Nc1ccc(Cc2ccc(N)cc2)cc1 | inactive | 
39 | CCCCCOC(=O)c1ccccc1C(=O)OCCCCC | inactive | 
40 | COC(=O)c1ccccc1C(=O)OC | inactive | 
